Source: PubChem BioAssay (Tox21)
Records with an inconclusive call do not appear. Calls of active or inactive are those of the source. Unless noted, calls follow the shape of the dose curve; as a rule, active = well fitted curve in the direction sought with a large enough effect in the repeat runs; inconclusive = weak or mixed curves; inactive = no such curve, though single readings can be large; an effect the other way counts as inactive or inconclusive.

Key:
[1] = qHTS RealTime-Glo MT Cell Viability Assay in HEK293 cells - 0 hour (AID 1224880); also: nearly all actives have a fitted effect of over 45% in size; also: potency is read from the fitted curve at half-maximal effect; as to activity change, negative = cytotoxicity: top concentration of the series differs between compounds
How it was run: (§1)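 Nonlytic bioluminescent viability monitoring. HEK293 at 600 cells/well with reagent; 5 h settle; compound transfer by pintool; plates held at 37 C and read at set time points.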

[2] = A CellTox Green Cytotoxicity Assay to monitor cytotoxicity in HEK293 cells - 32 hour (AID 1224881); also: nearly all actives have a fitted effect of over 40% in size
How it was run: (§2)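 Cytotoxicity was tracked continuously in HEK293 cells by a DNA-binding dye excluded from viable cells. Compounds were transferred in DMSO 5 h after seeding; fluorescence was recorded at intervals up to 40 h.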

[3] = A CellTox Green Cytotoxicity Assay to monitor cytotoxicity in HepG2 cells - 0 hour (AID 1224882); also: nearly all actives have a fitted effect of over 35% in size
How it was run: (§3)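 Real-time, homogeneous cytotoxicity readout: dead-cell DNA staining by CellTox Green in HepG2 monolayers, fluorescence measured at timed intervals up to 40 h of continuous compound exposure.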

[4] = A CellTox Green Cytotoxicity Assay to monitor cytotoxicity in HepG2 cells - 32 hour (AID 1224883); also: nearly all actives have a fitted effect of over 50% in size; also: potency is read from the fitted curve at half-maximal effect
How it was run: as §3

[5] = A CellTox Green Cytotoxicity Assay to monitor cytotoxicity in HEK293 cells - 8 hour (AID 1224884); also: nearly all actives have a fitted effect of over 35% in size
How it was run: as §2

[6] = qHTS RealTime-Glo MT Cell Viability Assay in HepG2 cells - 16 hour (AID 1224885); also: nearly all actives have a fitted effect of over 50% in size; also: potency is read from the fitted curve at half-maximal effect
How it was run: (§4)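 Compound treatment began 5 h after plating HepG2 cells (600/well) with NanoLuc luciferase and prosubstrate. Plates stayed at 37 C for 40 h; luminescence was captured at six time points, 0 h through 40 h.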

[7] = qHTS RealTime-Glo MT Cell Viability Assay in HEK293 cells - 24 hour (AID 1224886); also: nearly all actives have a fitted effect of over 50% in size; also: potency is read from the fitted curve at half-maximal effect; as to activity change, negative = cytotoxicity: top concentration of the series differs between compounds
How it was run: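 Quantitative high-throughput screen of the Tox21 10K library in HEK293: cells and RealTime-Glo reagents plated together, compound added at 5 h, luminescence monitored through 40 h at 37 C.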

[8] = qHTS RealTime-Glo MT Cell Viability Assay in HEK293 cells - 8 hour (AID 1224887); also: nearly all actives have a fitted effect of over 50% in size; also: potency is read from the fitted curve at half-maximal effect; as to activity change, negative = cytotoxicity: top concentration of the series differs between compounds
How it was run: as §1

[9] = qHTS RealTime-Glo MT Cell Viability Assay in HepG2 cells - 0 hour (AID 1224889); also: nearly all actives have a fitted effect of over 50% in size
How it was run: as §4

[10] = A CellTox Green Cytotoxicity Assay to monitor cytotoxicity in HepG2 cells - 8 hour (AID 1224890); also: nearly all actives have a fitted effect of over 45% in size
How it was run: as §3

[11] = qHTS assay to identify small molecule antagonists of the estrogen receptor alpha (ER-alpha) signaling pathway using the BG1 cell line in the presence of 0.1 nM 17-beta-estradiol - cell viability counter screen (AID 1259241); also: nearly all actives have a fitted effect of over 40% in size; also: potency is read from the fitted curve at half-maximal effect
How it was run: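 The cell line endogenously expresses full-length ER-alpha and carries four EREs driving luciferase. Cells are cultured 5 days hormone-free, treated 22 hr with compounds and 0.1 nM estradiol, then viability is read by fluorescence.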

[12] = qHTS assay to identify small molecule antagonists of the androgen receptor (AR) signaling pathway using the MDA cell line in the presence of 0.5 nM R1881 - cell viability counter screen (AID 1259242); also: nearly all actives have a fitted effect of over 45% in size
How it was run: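 Cytotoxicity toward MDA-kb2 cells is measured by CellTiter-Fluor live-cell protease fluorescence after 16 hr compound exposure at 37C in the presence of 0.5 nM R1881 stimulator.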

[13] = target: Androgen receptor (Homo sapiens) (UniProt P10275); assay: qHTS assay to identify small molecule antagonists of the androgen receptor (AR) signaling pathway using the MDA cell line in the presence of 0.5 nM R1881 (AID 1259243); also: nearly all actives have a fitted effect of over 50% in size
How it was run: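 Steps: seed MDA-kb2 cells, incubate 5 hr at 37C; pin-transfer compounds in DMSO; add R1881 to 0.5 nM final; incubate 16 hr; add ONE-Glo, wait 30 min at room temperature; read luminescence.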

[14] = qHTS assay to identify small molecule HDAC inhibitors (AID 1259364); also: nearly all actives have a fitted effect of over 45% in size; also: potency is read from the fitted curve at half-maximal effect; as to activity change, negative = inhibition: top concentration of the series differs between compounds
How it was run: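 Homogeneous cell-based luminescent assay of endogenous class I/II HDAC activity; HCT-116 cells, 2 h compound exposure, 30 min HDAC-Glo development at RT.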

[15] = qHTS assay to identify small molecule HDAC inhibitors - cell viability counter screen (AID 1259365)
How it was run: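 Viability readout: CellTiter-Glo luminescence. Wild-type HCT-116 cells, 2hr compound treatment following overnight attachment at 37 C.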

[16] = qHTS assay to identify small molecule agonists of the sonic hedgehog signaling (Shh) pathway - cell viability counter screen (AID 1259366); also: nearly all actives have a fitted effect of over 50% in size
How it was run: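 Viability measured fluorometrically (CellTiter-Fluor, 1hr, 37C) in 3T3 Gli1-Luc reporter cells after 23hr compound exposure within a 24hr incubation at 37C/5% CO2.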

[17] = qHTS assay to identify small molecule antagonists of the sonic hedgehog signaling (Shh) pathway - cell viability counter screen (AID 1259367); also: nearly all actives have a fitted effect of over 55% in size
How it was run: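 NIH/3T3-derived Gli1-Luc reporter cells, 2,000/well, plated 4 hr before compound addition, then stimulated with conditioned medium for 24 hr at 37C. Viability measured in the same wells by CellTiter-Fluor fluorescence, reagent added at 23 hr for 1 hr.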

[18] = A CellTox Green Cytotoxicity Assay to monitor cytotoxicity in HEK293 cells - 16 hour (AID 1224888); also: nearly all actives have a fitted effect of over 35% in size
How it was run: as §2

[19] = target: Estrogen receptor (Homo sapiens) (UniProt P03372); assay: qHTS assay to identify small molecule antagonists of the estrogen receptor alpha (ER-alpha) signaling pathway using the BG1 cell line in the presence of 0.1 nM 17-beta-estradiol (AID 1259244); also: nearly all actives have a fitted effect of over 50% in size; also: potency is read from the fitted curve at half-maximal effect
How it was run: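 After 5 days in hormone-depleted medium (charcoal-stripped serum, no phenol red), VM7Luc4E2 cells were seeded, incubated 24 h, then co-treated with compound and 0.1 nM (final) estradiol for 22 h before luminescence detection.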

[20] = qHTS assay to identify small molecule phospholipidosis (PLD) inducers (AID 1259344; active = well fitted curve in the direction sought with a large enough effect; an effect the other way counts as inactive or inconclusive)
How it was run: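 HepG2 cells, 900/well, treated with compound plus LipidTOX Red for 24 h at 37 C; amiodarone positive and DMSO negative controls. Fixed with paraformaldehyde/Hoechst, then high-content imaging scored LipidTOX pit count and integrated intensity per well and per cell.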
% is scaled to controls: 0 for no effect and ±100 for the full control effect.

Chain of Androgen receptor (Homo sapiens) (P10275 whole entry, looked up): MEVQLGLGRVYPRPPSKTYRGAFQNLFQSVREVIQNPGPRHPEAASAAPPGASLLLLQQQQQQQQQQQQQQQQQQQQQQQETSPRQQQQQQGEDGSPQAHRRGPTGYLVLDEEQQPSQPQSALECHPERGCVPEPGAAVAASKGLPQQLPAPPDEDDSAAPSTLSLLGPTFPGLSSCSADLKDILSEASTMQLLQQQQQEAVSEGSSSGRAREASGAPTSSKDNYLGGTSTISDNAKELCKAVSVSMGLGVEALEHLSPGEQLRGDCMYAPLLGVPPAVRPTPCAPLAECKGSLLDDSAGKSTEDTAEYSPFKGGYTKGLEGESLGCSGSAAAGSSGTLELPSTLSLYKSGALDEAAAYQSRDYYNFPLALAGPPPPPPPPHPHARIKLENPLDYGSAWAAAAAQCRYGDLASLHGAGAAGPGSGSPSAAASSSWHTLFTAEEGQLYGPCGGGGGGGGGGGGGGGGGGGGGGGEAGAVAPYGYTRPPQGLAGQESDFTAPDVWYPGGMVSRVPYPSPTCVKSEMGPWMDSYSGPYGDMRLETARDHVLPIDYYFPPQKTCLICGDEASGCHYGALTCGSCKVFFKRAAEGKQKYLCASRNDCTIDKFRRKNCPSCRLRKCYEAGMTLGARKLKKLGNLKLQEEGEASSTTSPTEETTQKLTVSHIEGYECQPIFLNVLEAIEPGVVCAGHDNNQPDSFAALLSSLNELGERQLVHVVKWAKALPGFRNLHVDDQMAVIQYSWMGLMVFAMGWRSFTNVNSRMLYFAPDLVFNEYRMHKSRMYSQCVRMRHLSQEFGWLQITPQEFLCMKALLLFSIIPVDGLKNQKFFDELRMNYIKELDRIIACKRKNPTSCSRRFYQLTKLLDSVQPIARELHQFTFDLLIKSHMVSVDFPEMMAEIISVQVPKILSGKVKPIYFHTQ
Chain of Estrogen receptor (Homo sapiens) (P03372 whole entry, looked up): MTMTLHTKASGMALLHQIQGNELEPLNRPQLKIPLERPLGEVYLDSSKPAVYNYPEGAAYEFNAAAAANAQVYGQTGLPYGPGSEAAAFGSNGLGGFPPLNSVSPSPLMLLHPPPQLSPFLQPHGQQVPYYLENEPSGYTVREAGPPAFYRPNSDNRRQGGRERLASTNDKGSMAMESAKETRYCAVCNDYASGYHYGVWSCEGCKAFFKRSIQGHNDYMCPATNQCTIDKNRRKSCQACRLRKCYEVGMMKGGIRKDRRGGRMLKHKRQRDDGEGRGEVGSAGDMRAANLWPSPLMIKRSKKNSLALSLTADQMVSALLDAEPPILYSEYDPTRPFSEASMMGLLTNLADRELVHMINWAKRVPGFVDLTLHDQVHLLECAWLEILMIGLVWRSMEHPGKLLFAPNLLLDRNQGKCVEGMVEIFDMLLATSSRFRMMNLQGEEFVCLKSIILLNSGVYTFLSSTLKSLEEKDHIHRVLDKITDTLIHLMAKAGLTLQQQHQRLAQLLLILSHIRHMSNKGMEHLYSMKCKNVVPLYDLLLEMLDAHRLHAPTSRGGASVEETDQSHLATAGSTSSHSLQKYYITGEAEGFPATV

C[Si]1(C)O[Si](C)(C)O[Si](C)(C)O1
inactive: Potency [1] | Potency [2] | Potency [3] | Potency [4] | Potency [5] | Potency [6] | Potency [7] | Potency [8] | Potency [9] | Potency [10] | Potency [11] | Potency [12] | Potency [13] | Potency [14] | Potency [15] | Potency [16] | Potency [17]

O=C(CS)OCCOC(=O)CS
active: Potency [14] 8.63 µM
inactive: Potency [1] | Potency [2] | Potency [3] | Potency [4] | Potency [5] | Potency [6] | Potency [7] | Potency [8] | Potency [18] | Potency [9] | Potency [10] | Potency [11] | Potency [12] | Potency [15] | Potency [16] | Potency [17]

C=CCCCCCCCCCCCCCCCC
inactive: activity change, negative = cytotoxicity [1] -0.1% [at 6.97 µM] | cytotoxicity increase [2] -2.25% [at 6.97 µM] | cytotoxicity [3] -13.6% [at 6.97 µM] | cytotoxicity increase [4] -20.4% [at 6.97 µM] | cytotoxicity increase [5] -6.36% [at 6.97 µM] | activity change, negative = cytotoxic [6] -8.12% [at 6.97 µM] | activity change, negative = cytotoxicity [7] -6.06% [at 6.97 µM] | activity change, negative = cytotoxicity [8] -0.881% [at 6.97 µM] | activity change [18] -0.39% [at 6.97 µM, active compounds read high] | activity change, negative = cytotoxicity [9] -21.4% [at 6.97 µM] | cytotoxicity increase [10] -16.6% [at 6.97 µM] | activity change, negative = cytotoxicity [11] 0.274% [at 8.39 µM] | viability change, negative = cytotoxic [12] 2.55% [at 8.39 µM] | activity change, negative = inhibition [19] 11.9% [at 8.39 µM] | activity change, negative = inhibition [14] 2.22% [at 8.39 µM] | activity change, negative = cytotoxicity [15] -1.22% [at 8.39 µM] | viability change, negative = cytotoxic [16] 4.48% [at 8.39 µM] | viability change, negative = cytotoxic [17] 0.663% [at 8.39 µM]

CCNC(=O)N1CCN(CCCC(c2ccc(F)cc2)c2ccc(F)cc2)CC1
inactive: Potency [1] | Potency [2] | Potency [3] | Potency [5] | Potency [6] | Potency [18] | Potency [9] | outcome [20] | Potency [14] | Potency [15] | Potency [17]
active: Potency [4] 21.3 µM | Potency [7] 16.9 µM | Potency [8] 16.9 µM | Potency [11] 26.6 µM | Potency [19] 18.8 µM

COc1cc2[nH]c(=O)[nH]c(=O)c2cc1OC
inactive: Potency [1] | Potency [2] | Potency [3] | Potency [4] | Potency [5] | Potency [6] | Potency [7] | Potency [8] | Potency [18] | Potency [9] | Potency [10] | Potency [11] | Potency [12] | outcome [20] | Potency [14] | Potency [15] | Potency [16] | Potency [17]

Cc1nc2ccccc2s1
inactive: Potency [1] | Potency [2] | Potency [3] | Potency [4] | Potency [5] | Potency [6] | Potency [7] | Potency [8] | Potency [18] | Potency [9] | Potency [10] | Potency [11] | Potency [12] | Potency [19] | Potency [14] | Potency [15] | Potency [16] | Potency [17]

COCCOC
active: Potency [7] 0.74 µM
inactive: Potency [1] | Potency [2] | Potency [3] | Potency [4] | Potency [5] | Potency [6] | Potency [18] | Potency [9] | Potency [10] | Potency [11] | Potency [12] | Potency [14] | Potency [15] | Potency [16] | Potency [17]

O=C(O)c1c(O)c(-c2ccccc2)nc2ccccc12
inactive: Potency [1] | Potency [2] | Potency [3] | Potency [4] | Potency [5] | Potency [6] | Potency [7] | Potency [8] | Potency [9] | Potency [11] | Potency [12] | Potency [13] | Potency [19] | Potency [14] | Potency [15] | Potency [16] | Potency [17]

CC[C@H](NC(=O)c1cc(F)ccc1NS(=O)(=O)c1cccc2cccnc12)c1ccccc1
inactive: Potency [2] | Potency [3] | Potency [4] | Potency [5] | Potency [7] | Potency [8] | Potency [18] | Potency [10] | Potency [11] | Potency [12] | Potency [14] | Potency [15] | Potency [16] | Potency [17]
active: Potency [1] 23.2 µM | Potency [6] 46.3 µM

CC1(C)O[C@@H]2C[C@H]3[C@@H]4CCC5=CC(=O)C=C[C@]5(C)[C@H]4[C@@H](O)C[C@]3(C)[C@]2(C(=O)CO)O1
inactive: Potency [1] | Potency [2] | Potency [3] | Potency [4] | Potency [5] | Potency [6] | Potency [7] | Potency [8] | Potency [10] | Potency [11] | Potency [12] | outcome [20] | Potency [14] | Potency [15] | Potency [16] | Potency [17]

O=C(Nc1ccccc1)Nc1ccccc1
inactive: Potency [1] | Potency [2] | Potency [3] | Potency [4] | Potency [6] | Potency [18] | Potency [9] | Potency [10] | Potency [11] | Potency [12] | Potency [19] | Potency [15] | Potency [16] | Potency [17]
active: Potency [14] 1.54 µM

CCCOC(=O)c1ccc(C(=O)OCCC)nc1
inactive: Potency [1] | Potency [2] | Potency [3] | Potency [4] | Potency [6] | Potency [8] | Potency [18] | Potency [9] | Potency [10] | Potency [11] | Potency [12] | Potency [13] | Potency [19] | Potency [15] | Potency [16] | Potency [17]

O=C(CCCN1CCN(c2ccc(F)cc2)CC1)NC1c2ccccc2CSc2ccccc21 (configuration not stated)
active: Potency [4] 23.9 µM | Potency [7] 16.9 µM | Potency [8] 19 µM
inactive: Potency [1] | Potency [2] | Potency [3] | Potency [5] | Potency [18] | Potency [9] | Potency [11] | outcome [20] | Potency [14] | Potency [15]

O=Cc1c(Cl)cccc1Cl
inactive: Potency [1] | Potency [2] | Potency [3] | Potency [4] | Potency [5] | Potency [8] | Potency [9] | Potency [10] | Potency [11] | Potency [12] | Potency [19] | Potency [14] | Potency [15] | Potency [16] | Potency [17]

CO[C@@]12[C@H](COC(N)=O)C3=C(C(=O)C(C)=C(N)C3=O)N1C[C@@H]1N[C@@H]12
active: Potency [4] 8.49 µM | Potency [6] 3.38 µM
inactive: Potency [1] | Potency [2] | Potency [3] | Potency [5] | Potency [8] | Potency [18] | Potency [9] | Potency [12] | outcome [20] | Potency [14] | Potency [15]

CC1(C)C(=O)N(Br)C(=O)N1Cl
inactive: Potency [1] | Potency [2] | Potency [3] | Potency [4] | Potency [5] | Potency [7] | Potency [8] | Potency [18] | Potency [9] | Potency [10] | Potency [11] | Potency [12] | Potency [14] | Potency [15] | Potency [16] | Potency [17]
